PINK1 expr mod = changes PINK1 expression; PINK1 immunofluorescence, high-content cytometry, 24 h; Potency, µM (doses to about 76.6 µM), inactives show at the highest dose activation (PINK1 increase), actives largely listed as activators; hit rate 0.2% among 410,000; active means well fitted activation curve with a large enough effect; inconclusive means small, poorly fitted or top-dose-only effect; cell line not stated here; further: potency means the concentration at half of the fitted maximal effect; % of control where 0% means no effect; nearly all actives have a fitted effect of over 65% in size
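Readout is PINK1 immunofluorescence, quantified alongside mitochondrial, cell and nuclear markers by laser-scanning microplate cytometry. Cells from a stable line were exposed to compound titrations (5 concentrations) for 24 hours, with CCCP controls.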
MCF10A rerep = induces DNA re-replication in MCF 10a normal breast cells; AID 624296; MCF 10A DNA re-replication, Hoechst nuclear intensity, 48 h; hit rate 2.9% among 350,000; Potency, µM (doses to about 46.1 µM), for inactives: at the highest dose activity, positive = re-replication, actives largely listed as activators; further: potency means the concentration at half of the fitted maximal effect; % of control where 0% means no effect; nearly all actives have a fitted effect of over 50% in size
ATXN2 expr inh = inhibitors of ATXN2 expression; HEK-293 ATXN2-luciferase reporter, luminescence, 24 h; Potency, µM (titrated, usually from 57 µM), for inactives: at the top dose activity change, negative = inhibition, usual class: inhibitors; hit rate 0.72% among 360,000; further: potency means the concentration at half of the fitted maximal effect; on the % scale 0 is the no-effect control and ±100 the full control effect; nearly all actives have a fitted effect of over 55% in size
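ATXN2-luciferase reporter cells (luciferase flanked by upstream and downstream ATXN2 gene portions) were treated 24 h at 37 °C with compounds at up to 57 uM. SteadyGlo luminescence gave expression; GF-AFC fluorescence gave viability.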
SW480 rerep = inducers of DNA re-replication in SW480 colon cancer cells; SW480 DNA re-replication, Hoechst DNA content imaging, 48 h; Potency, µM (titrated, usually from 46.1 µM), for the others: at the highest dose re-replication activation, actives largely listed as activators; hit rate 1.8% among 340,000; further: potency means the concentration at half of the fitted maximal effect; % of control where 0% means no effect; nearly all actives have a fitted effect of over 55% in size
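Treated cells incubate 48 hr (37 C, 5% CO2), are stained 40 min with Hoechst, and nuclear fluorescence is enumerated; a rise in nuclei with high DNA signal marks re-replication.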
ATXN viability = cell viability loss in ATXN counter-screen; S2 cells (HEK-293 line with an ATXN2-luciferase reporter) viability, CellTiter-Fluor protease fluorescence, 24 h; Potency, µM (series often up to 56.7 µM), actives largely listed as cytotoxic; hit rate 0.49% among 400,000; AID 651635; further: potency means the concentration at half of the fitted maximal effect; nearly all actives have a fitted effect of over 40% in size
IL1B secr inh = inhibitors of inflammasome signaling (IL-1 beta secretion) | THP-1 LPS/ATP IL-1B secretion, AlphaLISA, 16 h; hits give low values | activity change, % at 57.5 µM | hit rate 4.7% among 360,000; in the data active means activity change below about -50%; inconclusive means mostly about -30% to -49%; further: on the % scale 0 is the no-effect control and ±100 the full control effect
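Secreted IL-1B measured by AlphaLISA bead assay after 16 h compound exposure of THP-1 cells; compounds (final up to 57.5 uM) added 1 h before LPS (250 ng/mL) and ATP (1.25 mM) stimulation; lower signal means less secretion.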
* hit, by the source's call; i = inactive; u = inconclusive; x = no result given; ! = a repeat was not active; [ ] = dose if it differs, or a comment. A selection: hits, their analogues and other compounds. The true share with any hit is near 7.1%. Unless noted, the call rests on the fitted dose curve; in most records, active means well fitted curve in the direction sought with a large enough effect; inconclusive means small, poorly fitted or top-dose-only effect, or another doubt; inactive means no such curve, though single readings can be large; an effect the other way counts as inactive or inconclusive.

SMILES	PINK1 expr mod	MCF10A rerep	ATXN2 expr inh	SW480 rerep	ATXN viability	IL1B secr inh
Cc1ccc(-c2nn3c(-c4ccccc4)nnc3o2)cc1	1%	x	x	x	i	-8
O=C(CCc1ccc(F)c(F)c1)NC1CCCN(Cc2ccc(Cl)cc2)C1 (centres undefined)	3%	-2%	-28%	-2%	i	-78*
COc1ccc(COCC(O)CN2CCC(CN3C(=O)c4cccc5cccc(c45)C3=O)CC2)cc1OC (centres undefined)	1%	-1%	-28%	-695%	u	-88*
CC(C)c1ccc(-c2noc(C3CCCN(C(=O)c4ccc(F)cc4F)C3)n2)cc1 (centres undefined)	-4%[38.3 µM]	12µM*	4%	u	i	u
Cc1ccc(-c2nnc(OCc3cccnc3)c3ccccc23)cc1	0%	-4%	-15%	-5%	u	-83*
COc1ccc(C(=O)NNC(=O)CSc2nc(C(C)C)nc3ccccc23)cc1	4%	u	5%	1%	i	-93*
O=C(CCC(=O)N1CC2CCCN2c2ccccc21)NCc1ccccc1F (centres undefined)	0%	x	x	x	x	x
C#CCOCCOCCOCCNc1nc(N2CCN(C(=O)CCCCCCCCCCNC(=O)[C@H](CO)n3cc(CCCSC)nn3)CC2)nc(N2CCN(C(=O)CCCCCCCCCCNC(=O)[C@H](CO)n3cc(CCCSC)nn3)CC2)n1	2%	u	15%	-4%	i	u
CC1(C)OC(=O)C2(Cc3ccccc3N3CCCC32)C(=O)O1 (centres undefined)	2%	x	x	x	x	x
OC[C@H]1O[C@@H](n2cnc3c(Nc4ccccc4)ncnc32)[C@H](O)[C@@H]1O	1%	u	37%	3%	i	-20
Nc1ccn([C@@H]2O[C@H](CO)[C@@H](O)C2(F)F)c(=O)n1	x	x	32µM*	x	u	x
COc1ccc(/C=C/C(=O)C(C(N)=O)=C2SCCS2)cc1	1%	15%	69%	9%	u	u
COC(=O)c1ccc2c(c1)N(CC(=O)Nc1cccc(C(F)(F)F)c1)C(=O)c1ccccc1S2	9%	x	-4%	x	i	x
O=C1OCCN1C(=O)[C@H]1[C@H](c2ccc([N+](=O)[O-])cc2)C(c2ccc(F)cc2)=NN1c1ccccc1	-1%	-10%	-6%	8%	i	-51*
O=C(Cc1coc2cc(O)ccc12)NNC(=O)c1ccc(Br)s1	0%	u	-1%	-6%	i	-23
CCOc1ccc(NC(=O)CN(C)C(=O)C2CCN(C(=O)c3ccc(Cl)cc3)CC2)cc1OCC	-2%	1%	-2%	-21%	i	-51*
CC(C)(C)c1ccc(C(=O)O/N=C(\N)c2ccccn2)cc1	-1%	1%	u	u	i	-65*
CC(C)(C)OC(=O)[C@H](Cc1ccccc1)NC(=O)c1[nH]cnc1C(=O)Nc1cccc(Cl)c1	5%	15µM*	u	7%[9.22 µM]	32µM*	-51*
O=C(CC(=O)c1cc(Cl)ccc1O)c1ccccc1	x	21µM*	u	u	i	39
CCN1CCCC1CNC(=O)c1ccc2c(c1)N(Cc1ccccc1F)C(=O)c1ccccc1S2(=O)=O (centres undefined)	0%	10%	-8%	31%	i	-21
O=C(Nc1ccccc1C(=O)N1CCCC1)c1ccc(Cl)c([N+](=O)[O-])c1	1%	5%	10%[11.3 µM]	0%	i	u
Nc1c2ccccc2nc2ccccc12	0%	18µM*!	5µM*	23µM*	x	-97*!
CC(C)C[C@@H](COCc1ccc(C(F)(F)F)cc1)N1CCN(C(=O)c2ccc(C(F)(F)F)cc2)CCC1=O	2%	x	u	x	u	-76*
CC(C)(C)NCC(O)(c1ccc(Cl)cc1)c1ccc(Cl)cc1	16%	4%	u	u	u	0
O=C(C(=Cc1ccccc1)CN1CCCCC1)c1ccccc1	-6%	0.65µM*	u	2.9µM*	8.4µM*	-104*
SMILES	PINK1 expr mod	MCF10A rerep	ATXN2 expr inh	SW480 rerep	ATXN viability	IL1B secr inh
COc1ccc(-c2cn3nc(N4CCC(C(=O)Nc5cc(Cl)ccc5C)CC4)sc3n2)cc1	0%	x	x	x	x	x
CC(=O)Nc1ccc(OCC(=O)N2CCC(Cc3ccccc3)CC2)cc1	2%	21%	-7%	-6%	i	-53*
COc1ccc(C(C(=O)NC2CCCCC2)N(C(=O)CCl)c2ccc(C)cc2)cc1 (centres undefined)	-2%	30%	u	2.6µM*	x	-106*
OCCCNCc1cc2ccc(F)cc2nc1N1CCN(c2cccc(Cl)c2)CC1	2%	x	x	x	u	x
CCN(CC)CCCNC(=O)CCCn1ncn2c(cc3occc32)c1=O	0%	x	x	x	x	x
Cc1cc(C)cc(NC(=O)C2CCN(S(=O)(=O)c3cccc4nonc34)CC2)c1	5%	x	-3%	x	i	x
O=C(Nc1c2c(nn1-c1ccc(Cl)cc1)CS(=O)(=O)C2)c1cccc(Cl)c1	u	x	u	x	i	x
Cc1cccc(Cn2c(=O)n(CCc3ccccc3)c(=O)c3c(C)c(C)sc32)c1	4%	x	2%	x	i	x
COc1ccc(CNc2oc(/C=C/c3cccc(OC)c3)nc2C#N)cc1	-1%	x	-23%	x	x	x
O=C(N/N=C/c1ccc([N+](=O)[O-])o1)c1ccccc1-n1cccc1	15%	23µM*	u	2µM*	u	-66*
COc1ccc(Cc2nc(C(=O)Nc3ccccc3)cs2)cc1	-2%	23%	17%	2%	i	-54*
O=C(/C=C/c1ccccc1)Nc1ccc(Cl)cn1	8%	u	35%	15µM*	i	0
OC(c1ccc2c(c1)CN(Cc1cccn1-c1ncccn1)CCO2)C1CCCCC1 (centres undefined)	1%	x	x	x	i	x
O=C(NC(=S)Nc1cccc(S(=O)(=O)NC2=NCCC2)c1)c1cc(-c2ccco2)nc2ccccc12	3%	u	-14%	9.2µM*	u	46
CCOC(=O)CSc1cc(-c2ccccc2)nc2ncnn12	10%	2.3µM*	-29%	-31%	u	x
O=c1c2ccccc2ncn1Cc1ccc(Cl)cc1	-1%	8%	0%[11.3 µM]	3%	u	-13
CCn1c(-c2ccccc2)csc1=Nc1ccc(O)cc1	0%	18%	45%	4%	i	-95*
CCOC(=O)c1c(NC(=O)c2noc3c2CC(C(C)(C)C)CC3)sc2c1CCCC2 (centres undefined)	0%	x	x	x	x	x

Screens as filed in PubChem.
